Source: PubChem BioAssay
TGFb SMAD3 inh: qHTS for Inhibitors of TGF-b; AID 588855, 2011; hit rate 1.2% among 410,000; Potency, µM (doses to about 46.1 µM), actives largely listed as inhibitors; HepG2 CAGA-GFP TGF-b/SMAD3 reporter, GFP fluorescence, 18 h; TGF-beta stimulated, 500 pg/mL final; note: nearly all actives have a fitted effect of over 65% in size
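HEPG2 CAGA-GFP, 1000 cells/well; 2 h settle, 37 C; cpd via pin tool; TGF-b 500 pg/mL final; 18 h, 37 C; GFP imaging ex488/em500-530; %Activity normalised to -TGF-b and +DMSO controls; CRC fit, curve class.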
TDP1 cell noCPT: qHTS for Inhibitors of human tyrosyl-DNA phosphodiesterase 1 (TDP1): qHTS in cells in absence of CPT. DT40 Tdp1-/- hTDP1 cells, no CPT, ATP luminescence, 48 h. hit rate 15% among 420,000. Potency, µM (doses to about 46.2 µM), usual class: inhibitors; note: nearly all actives have a fitted effect of over 55% in size
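A cellular qHTS used chicken DT40 cells lacking endogenous Tdp1 but carrying stably transfected human TDP1. Compounds were applied without camptothecin, and cell growth kinetics were judged by ATP-dependent luminescence after ≥48 hr.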
HepG2 viability: qHTS for Inhibitors of TGF-b: Cytotox Counterscreen. HepG2 CAGA-GFP viability, ATP luminescence, 18 h. Potency, µM (highest dose often 46.1 µM), most hits filed as cytotoxic. hit rate 0.76% among 410,000. AID 588856, 2011
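CellTiter-Glo luminescence gave cytotoxicity after 18 hours at 37 degrees C. The cells were HepG2 CAGA-GFP in 1% FBS DMEM, stimulated with 500 pg/mL TGF-beta after compound addition. %Activity was normalised to no-cell wells (complete cell-killing) and DMSO (no toxicity), and curves were fitted and classified.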
S2 tox: Viability Counterscreen for Primary qHTS for Inhibitors of ATXN expression; S2 cells (HEK-293 line with an ATXN2-luciferase reporter) viability, CellTiter-Fluor protease fluorescence, 24 h; Potency, µM (series often up to 56.7 µM), hits mostly cytotoxic; hit rate 0.49% among 400,000; AID 651635, 2014; note: nearly all actives have a fitted effect of over 40% in size
ATXN2 expr inh: Primary qHTS for Inhibitors of ATXN expression. HEK-293 ATXN2-luciferase reporter, luminescence, 24 h. Potency, µM (series often up to 57 µM), most hits filed as inhibitors. hit rate 0.72% among 360,000. AID 1745845, 2022; note: nearly all actives have a fitted effect of over 55% in size
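ATXN2-luciferase reporter cells (luciferase flanked by upstream and downstream ATXN2 gene portions) were treated 24 h at 37 °C with compounds at up to 57 uM. SteadyGlo luminescence gave expression; GF-AFC fluorescence gave viability.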
TDP1 cell CPT: qHTS for Inhibitors of human tyrosyl-DNA phosphodiesterase 1 (TDP1): qHTS in cells in presence of CPT; hit rate 12% among 420,000; chicken DT40 Tdp1-/-;hTDP1 cells + 20 nM CPT, ATP luminescence, 48 h; Potency, µM (doses to about 46.2 µM), most hits filed as inhibitors; AID 686979, 2013; note: nearly all actives have a fitted effect of over 55% in size
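Chicken DT40 Tdp1-/- cells complemented with human TDP1, 400 cells/well, exposed to compounds plus 20 nM camptothecin for at least 48 h at 37 C; viability read as ATP content by CellTiter-Glo luminescence.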
Large screens that a line does not name were inactive. Most compounds without a hit are left out; they make up all but 17% or so of the library. Calls come from the whole dose curve; as a rule, active = well fitted curve in the direction sought with a large enough effect; inconclusive = small, poorly fitted or top-dose-only effect, or another doubt; inactive = no such curve, though single readings can be large; an effect the other way counts as inactive or inconclusive.

CCC(CC)C(=O)Nc1ccccc1C(=O)OCc1cc(=O)n2nc(C3CCCCC3)sc2n1	TDP1 cell noCPT inconclusive, TDP1 cell CPT inconclusive (no result: S2 tox, ATXN2 expr inh)
Cc1cnc(NS(=O)(=O)c2ccc(N)cc2)nc1	none (no result: TGFb SMAD3 inh, TDP1 cell noCPT, HepG2 viability, TDP1 cell CPT)
CCOc1ccccc1C(=O)NC(C(=O)Nc1ccccc1N1CCOCC1)C(C)C (centres undefined)	TDP1 cell noCPT inconclusive, TDP1 cell CPT inconclusive
CCCCn1c(CN(Cc2ccccc2)Cc2ccccc2)nc2c1c(=O)n(C)c(=O)n2C	TDP1 cell noCPT 18.4µM, TDP1 cell CPT 13µM
O=C(c1ccc(F)cc1)C1CCN(C(=S)Nc2ccc(F)cc2)CC1	TDP1 cell noCPT 15µM, TDP1 cell CPT inconclusive
CCn1c(CN2CCN(c3ccc(OC)cc3)CC2)nc2cc(S(=O)(=O)N(C)C)ccc21	TDP1 cell noCPT inconclusive, TDP1 cell CPT 21µM
COc1ccc(-c2nnc3ccc(SC(C(C)=O)C(C)=O)nn23)cc1OC	TDP1 cell noCPT inconclusive, TDP1 cell CPT 18µM
COc1ccc(N(C)S(=O)(=O)c2cccc(C(=O)Nc3cccc(C(=O)NC4CC4)c3)c2)cc1	TDP1 cell noCPT 16µM, S2 tox inconclusive, ATXN2 expr inh inconclusive, TDP1 cell CPT 15µM
COC(CNC(=O)CCc1c(C)nc2c(c(C)nn2-c2ccc(C)cc2)c1C)OC	TDP1 cell noCPT inconclusive, TDP1 cell CPT inconclusive
CCOc1ccc(Nc2nc(N3CCCC3)nc(N3CCN(c4ccc(OC)cc4)CC3)n2)cc1	TDP1 cell noCPT 16.4µM, TDP1 cell CPT inconclusive (no result: ATXN2 expr inh)
Cc1ccc(Cl)cc1-c1cc(C(=O)NCc2ccccc2)[nH]n1	none
CCC(=O)N1CCc2cc(S(=O)(=O)NC(CC(C)C)C(=O)Nc3cc(C)ccc3OC)ccc21 (centres undefined)	TDP1 cell noCPT inconclusive, TDP1 cell CPT 18µM
O=C(CCC(=O)N1CCOc2ccc(Cl)cc21)NCCCN1CCC(Cc2ccccc2)CC1	TGFb SMAD3 inh inconclusive, TDP1 cell noCPT 18.4µM, ATXN2 expr inh inconclusive, TDP1 cell CPT inconclusive (no result: S2 tox)
COc1ccccc1Oc1ccc(NC(=O)c2ccccc2C)cc1	TDP1 cell noCPT 23µM, TDP1 cell CPT inconclusive (no result: ATXN2 expr inh)
CN1CCN(c2ccc3sc(-n4ccc5ccccc54)nc3c2)CC1	TGFb SMAD3 inh inconclusive, TDP1 cell noCPT 13µM, ATXN2 expr inh inconclusive, TDP1 cell CPT 16µM (no result: S2 tox)
CN(C)C(=S)NC(=S)Nc1ccc2ccccc2c1	TGFb SMAD3 inh inconclusive, TDP1 cell noCPT inconclusive, S2 tox inconclusive, TDP1 cell CPT inconclusive
O=C(CSc1nnc(COc2ccccc2Cl)o1)NC(=O)NCc1ccco1	TDP1 cell noCPT inconclusive, TDP1 cell CPT inconclusive
CN1C(=O)N(C)C2(C)CC1(C)N(C)C(=O)N2C	TDP1 cell noCPT inconclusive
COc1ccc(-c2c(C)nn3c4c(cnc23)C(=O)CC(c2ccccc2)C4)cc1 (centres undefined)	none
COc1ccc(N2CCN(CC(O)COc3ccc(F)cc3)CC2)cc1 (centres undefined)	TDP1 cell CPT inconclusive
COc1ccc(C(=O)NCc2ccc3c(c2)CCN3C(=O)c2ccncc2)cc1	TDP1 cell noCPT inconclusive, TDP1 cell CPT inconclusive (no result: S2 tox, ATXN2 expr inh)
Cc1ccc(-c2nc(CS(=O)(=O)CC(=O)NCCc3ccccc3)c(C)o2)cc1	none (no result: S2 tox, ATXN2 expr inh)
O=c1cc(CCl)nc2sc3ccccc3n12	TGFb SMAD3 inh inconclusive, TDP1 cell noCPT inconclusive, HepG2 viability 16µM, S2 tox inconclusive, TDP1 cell CPT inconclusive
CCCNC(=O)c1ccc(N2CCC3(CC2)CC(c2cccc(Br)c2)=NO3)c([N+](=O)[O-])c1	TDP1 cell noCPT 8.2µM, TDP1 cell CPT 6.5µM
COc1ccccc1NS(=O)(=O)c1cc(NC(=O)c2cc(F)c(F)c(F)c2F)ccc1N1CCOCC1	TDP1 cell noCPT 16.4µM, S2 tox inconclusive, TDP1 cell CPT inconclusive
CSc1nc(-c2ccccc2)nn1C(=O)c1ccccc1	TDP1 cell noCPT 23µM, TDP1 cell CPT inconclusive
COc1ccc(C(=O)NCCOc2ccccc2Cl)c(OC)c1OC	TGFb SMAD3 inh inconclusive, TDP1 cell noCPT inconclusive, TDP1 cell CPT inconclusive (no result: S2 tox, ATXN2 expr inh)
O=C(c1cccc(S(=O)(=O)N2CCc3ccccc32)c1)N1CCCC(C(F)(F)F)C1 (centres undefined)	TGFb SMAD3 inh inconclusive, TDP1 cell noCPT 21µM, TDP1 cell CPT 10µM
COc1ccccc1[C@]1(C)ON(c2ccccc2C(F)(F)F)C1=O	TGFb SMAD3 inh inconclusive, TDP1 cell noCPT inconclusive, S2 tox inconclusive, ATXN2 expr inh inconclusive, TDP1 cell CPT 26µM
CCN(c1cc(C)cc(C)c1)S(=O)(=O)c1nnc(NC(=O)c2ccccc2C)s1	TGFb SMAD3 inh inconclusive, TDP1 cell noCPT inconclusive, TDP1 cell CPT inconclusive (no result: S2 tox, ATXN2 expr inh)
CCOc1ccc(CCNC(=O)C2CC(=O)N(c3ccc4c(c3)OCCO4)C2)cc1OCC (centres undefined)	none
O=C(NCCCO)c1ccc(CSc2nc3ccccc3[nH]2)cc1	TDP1 cell noCPT 18µM, TDP1 cell CPT inconclusive
CC(C)[C@H](NC(=O)N1CC(=O)Nc2ccccc21)C(=O)N1CCC[C@H]1C(=O)O	none
C=CCN(c1ccc(Br)cc1C(=O)OC)S(C)(=O)=O	none
CC1(C(=O)NCc2ccc(Cl)cc2)CCN1C(=O)Cc1ccc(Cl)cc1Cl (centres undefined)	TDP1 cell noCPT inconclusive, S2 tox inconclusive, TDP1 cell CPT 18µM
CC1CCN(S(=O)(=O)c2cc(C(=O)N3CCN(c4ccccc4)CC3)ccc2Br)CC1	TDP1 cell noCPT 15µM, TDP1 cell CPT 23µM (no result: ATXN2 expr inh)
Cc1cc(C2=NNC(=NC3CCCCC3)SC2)c(C)n1-c1c(C)n(C)n(-c2ccccc2)c1=O	TDP1 cell noCPT inconclusive, S2 tox inconclusive (no result: ATXN2 expr inh)
O=C(CCc1ccccc1)N/N=C/c1cc(Br)ccc1O	TGFb SMAD3 inh inconclusive, TDP1 cell noCPT 4.1µM, ATXN2 expr inh inconclusive, TDP1 cell CPT 2.6µM
O=C(Nc1ccccn1)c1ccco1	none
COc1cc(C(=O)NCC(=O)Nc2c(C)cccc2C)ccc1OCC(=O)N1CCOCC1	none
Cc1cccc[n+]1CC(=O)c1ccc([N+](=O)[O-])cc1	TGFb SMAD3 inh inconclusive, TDP1 cell noCPT 16µM, S2 tox inconclusive, TDP1 cell CPT 21µM
Cc1ccc(S(=O)(=O)CCC(=O)N(CCN2CCOCC2)c2nc3ccccc3s2)cc1	TDP1 cell noCPT 16.4µM, TDP1 cell CPT 20.6µM
CCn1c(C(=O)N2CCC(C(=O)N3CCN(c4ccccn4)CC3)CC2)cc2sccc21	TDP1 cell noCPT 25.9µM, TDP1 cell CPT inconclusive
